SKKanGAS inh: blocks kanamycin growth of S. pyogenes SKKanGAS strain; AID 1662; BacTiter-Glo, 6 h; hit rate 1.3% among 300,000; inhibition, % at 7.5 µM;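 active means mean replicate score, as percent of positive control median, at least 50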;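 further: strain carries kanamycin resistance gene driven by streptokinase promoter and grows in 40 µg/ml kanamycin; loss of luminescence reflects streptokinase promoter inhibition or plain growth inhibition; 0% = median of DMSO wells and 100% = positive control at its reference dose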
NLRP3 yeast inh: NALP3 inhibition in yeast; AID 2825; hit rate 0.39% among 330,000; Yeast reconstituted NLRP3/ASC/caspase-1, beta-gal luminescence, 24 h; inhibition, % at 10 µM;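 active means inhibition of 50% or more; inactive means inhibition below 50%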;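 further: plate controls were induced DMSO wells for no effect and uninduced yeast grown without galactose for full effect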
PfHsp90 set2: inhibits growth of yeast expressing Plasmodium falciparum Hsp90 | S. cerevisiae expressing PfHsp90, BacTiter-Glo ATP, 48 h; yeast lacking PDR1 and PDR3 efflux regulators | inhibition, % at 9.4 µM | hit rate 0.32% among 310,000;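 active means every replicate shows inhibition above about 80%, whatever the replicate mean, limit read from the data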;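 further: 0% = DMSO neutral controls and 100% = 20 µM radicicol positive controls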
TIM10 inh: inhibits growth of TIM10 yeast strain. S. cerevisiae TIM10 strain growth, BacTiter-Glo luminescence, 24 h. inhibition, % at 10 µM. hit rate 1.4% among 330,000. AID 463195;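 active means inhibition of 40% or more at the single tested concentration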;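 further: wild-type TIM10 isogenic control strain grown at permissive 25 °C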
tim23-1 inh: tim23-1 yeast growth inhibition; inhibition, % at 20 µM; S. cerevisiae tim23-1 growth, BacTiter-Glo luminescence, 24 h; AID 463212; hit rate 1.3% among 330,000;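 active means growth inhibition of the mutant yeast at or above 50%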;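 further: temperature-sensitive mutant grown at 25 °C; plate controls were DMSO-treated mutant yeast for no effect and medium wells lacking yeast for full effect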
tim10-1 inh: growth inhibitors of tim10-1 mutant yeast | hit rate 2.2% among 330,000 | S. cerevisiae tim10-1 ts strain growth, BacTiter-Glo, 24 h | inhibition, % at 20 µM | AID 463190;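 active means inhibition of at least 40%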;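 further: mutant grown at 25 °C; 0% = DMSO wells with yeast and 100% = wells holding no yeast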
tim10-1 conf: confirmation of tim10-1 mutant yeast growth inhibitors; shares compounds with tim10-1 inh; S. cerevisiae tim10-1 ts strain growth, BacTiter-Glo, 24 h; inhibition, % at 20 µM; hit rate 56% among 7,400; AID 463213;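 active means inhibition of yeast growth at or above a set limit in either of two repeat tests at 20 µM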;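 further: tim10-1 mutant grown at permissive 25 °C to find synthetic lethal compounds; 0% = DMSO yeast wells and 100% = medium wells without yeast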
* hit, by the source's call. Hits are enriched below; roughly 4.6% of the tested compounds scored in any of these assays.

`O=C(/C=C/c1cccc([N+](=O)[O-])c1)NCc1ccc2c(c1)OCO2` gave SKKanGAS inh 4, NLRP3 yeast inh 24, PfHsp90 set2 -46, TIM10 inh -15, tim23-1 inh 14 and tim10-1 inh -5.
For COc1cc(/C=N/N=C2/C(=O)Nc3ccccc32)cc(OC)c1O the results were SKKanGAS inh 0, NLRP3 yeast inh -9, PfHsp90 set2 -2, TIM10 inh 36, tim23-1 inh 43, tim10-1 inh 44* and tim10-1 conf 52*.
`CC(NC(=O)Nc1cccc([N+](=O)[O-])c1)(C(F)(F)F)C(F)(F)F` gave SKKanGAS inh -10, NLRP3 yeast inh 15, PfHsp90 set2 21, TIM10 inh 22, tim23-1 inh 40, tim10-1 inh 42* and tim10-1 conf 33*.
Screening COc1cc(NC(=O)c2ccccc2F)c(OC)cc1NC(=O)CN1CCOCC1 returned SKKanGAS inh 1, NLRP3 yeast inh -4, PfHsp90 set2 -9, TIM10 inh 14, tim23-1 inh 30, tim10-1 inh 43* and tim10-1 conf 25.
O=C1c2cc(Br)ccc2OC2C=CC=CC12 (configuration not stated) was read as PfHsp90 set2 -48, TIM10 inh -1, tim23-1 inh 44 and tim10-1 inh 19.
For CNC(=O)c1oc(-c2ccccc2)nc1C the results were SKKanGAS inh -2, NLRP3 yeast inh 19, PfHsp90 set2 -28, TIM10 inh 4, tim23-1 inh -3 and tim10-1 inh -4.
COc1ccc2cc(CCNC(=O)c3c(-c4ccccc4Cl)noc3C)c(=O)[nH]c2c1 was read as SKKanGAS inh -2, NLRP3 yeast inh 14, PfHsp90 set2 12, TIM10 inh 8, tim23-1 inh 12, tim10-1 inh 41* and tim10-1 conf 11.
`COc1cc([N+](=O)[O-])ccc1NC(=O)Cn1ccsc1=N` gave SKKanGAS inh 1, NLRP3 yeast inh 30, PfHsp90 set2 -17, TIM10 inh -11, tim23-1 inh -16 and tim10-1 inh -16.
Screening COc1cc(C)c(C)cc1S(=O)(=O)N1CCCCC1c1cccnc1 (configuration not stated) returned SKKanGAS inh -6, NLRP3 yeast inh 10, PfHsp90 set2 12, TIM10 inh 11, tim23-1 inh 30, tim10-1 inh 41* and tim10-1 conf 27.
c1ccc2c(c1)OCC(c1csc3ncnc(N4CCCCC4)c13)O2 (configuration not stated) was read as SKKanGAS inh 11, NLRP3 yeast inh -29, PfHsp90 set2 -6, TIM10 inh 29, tim23-1 inh 48, tim10-1 inh 41* and tim10-1 conf 24.
c1ccc(-c2nc(-c3cccs3)[nH]c2-c2ccccc2)cc1 was read as SKKanGAS inh 2, NLRP3 yeast inh -36, PfHsp90 set2 8, TIM10 inh 35, tim23-1 inh 10 and tim10-1 inh 27.
CCCCOc1ccc([N+](=O)[O-])cc1C(=O)O was read as SKKanGAS inh 3, NLRP3 yeast inh 5, PfHsp90 set2 3, TIM10 inh -16, tim23-1 inh 2 and tim10-1 inh -5.
Screening Cc1ccc(-n2c(Cc3cccn3C)nnc2SCC(=O)N2CCc3ccccc32)cc1 returned SKKanGAS inh 1, NLRP3 yeast inh 12, PfHsp90 set2 0, TIM10 inh 33, tim23-1 inh 35, tim10-1 inh 43* and tim10-1 conf 22.
Screening Cc1cccc(NC(=O)c2nc[nH]c2C(=O)N[C@@H](C)C(=O)OC(C)(C)C)c1 returned SKKanGAS inh 5, NLRP3 yeast inh 35, PfHsp90 set2 20, TIM10 inh 8, tim23-1 inh 41 and tim10-1 inh 29.
For Cc1ccc(Nc2ccc3nonc3c2[N+](=O)[O-])cc1 the results were SKKanGAS inh -2, NLRP3 yeast inh 4, PfHsp90 set2 -12, TIM10 inh 14, tim23-1 inh 7 and tim10-1 inh 12.
CC(C)(Oc1ccc(Cl)cc1)C(=O)O/N=C(\N)c1ccncc1 was read as SKKanGAS inh 2, NLRP3 yeast inh 31, PfHsp90 set2 1, TIM10 inh 5, tim23-1 inh 3, tim10-1 inh 47* and tim10-1 conf 3.

Screens (PubChem)
